Test results reported in the supplement of paper PMC10849652.
The full data set covers some 8,800 targets. This sample favours those with a hit. About 0.5% of all pairs of compound and target were hits.

Key:
Assay in all cases: log2 fold change, soluble protein after heating vs DMSO (PISA); higher = thermal stabilisation; K562 lysate, 10 uM; active = over 0.2 and 3.5 SD of the protein, either way, in both replicates (recomputed)
ibrutinib = compound: C=CC(=O)N1CCC[C@@H](n2nc(-c3ccc(Oc4ccccc4)cc3)c3c(N)ncnc32)C1 [ibrutinib]
Procedure, shortened: (§1)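 Quantification was by TMTpro 16plex LC-MS/MS with equalised channel sums, applied to the supernatant after 21,000xg for 90 min. Samples were crude K562 extract at 1 mg/mL protein in PBS pH 7.4 with 1 mM MgCl2, treated with 10 μM compound for 30 min, heated for 3 min across 48°C-58°C, pooled and brought to 0.5% NP-40 at 4°C. Values are log-two fold changes in thermal stability relative to solvent controls, from duplicates.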

[1] = compound: CC(=O)c1cnc2ccc(-c3cc(Cl)c(O)c(Cl)c3)nc2c1N[C@H]1CC[C@H](CN(C)C)CC1
Procedure, shortened: as §1

ralimetinib = compound: CC(C)(C)Cn1c(N)nc2ccc(-c3[nH]c(C(C)(C)C)nc3-c3ccc(F)cc3)nc21 [ralimetinib]
Procedure, shortened: as §1

[2] = compound: CC(C)(O)CC(=O)NCCn1ccc2ncnc(Nc3ccc(Oc4cccc(C(F)(F)F)c4)c(Cl)c3)c21
Procedure, shortened: as §1

[3] = compound: CC(C)C1=C2N=C(C=C(N2N=C1)NCC3=CC=CC=C3)NCCCCCCN
Procedure, shortened: as §1

[4] = compound: CC1=C(C(CC(=O)N1)C2=CC=C(C=C2)C(F)(F)F)C(=O)NC3=C(C=C4C(=C3)C=NN4)F
Procedure, shortened: as §1

[5] = compound: CC1=C(C2=C(C=C1)C(=O)C3=CC=CC=C3N2CCCN)C
Procedure, shortened: as §1

[6] = compound: CC1=C(C=C(C=C1)NC(=O)C2=CC(=CC=C2)C(C)(C)C#N)NC3=CC4=C(C=C3)N=CN(C4=O)C
Procedure, shortened: as §1

[7] = compound: CC1=C(C=C(C=C1)NC(=O)C2=CC(=CC=C2)N(C)C)NC(=O)C3=CC=C(C=C3)O
Procedure, shortened: as §1

[8] = compound: CC1=CC=C(C=C1)SC2=C3C=C(SC3=CN=C2)C(=O)N
Procedure, shortened: as §1

Measured: log2 fold change

SULT1A1 (UniProt P50225)
inactive: ibrutinib 0.02 | [1] -0.027 | ralimetinib 0.028 | [2] -0.03 | [3] 0.03 | [4] -0.009 | [5] -0.06 | [6] 0.022 | [7] 0.047 | [8] 0.006

TANGO6 (UniProt Q9C0B7)
inactive: ibrutinib -0.056 | [1] 0.039 | ralimetinib 0.023 | [2] 0.02 | [3] -0.067 | [4] -0.028 | [5] -0.017 | [6] -0.013 | [7] -0.02 | [8] -0.011

SKA3 (UniProt Q8IX90)
inactive: ibrutinib 0.001 | [1] -0.032 | ralimetinib -0.021 | [2] -0.038 | [3] 0.007 | [4] 0.027 | [5] -0.011 | [6] 0.027 | [7] 0.025 | [8] -0.046

SMG6 (UniProt Q86US8)
UniProt Q86US8, sequence (Q86US8 whole entry, looked up): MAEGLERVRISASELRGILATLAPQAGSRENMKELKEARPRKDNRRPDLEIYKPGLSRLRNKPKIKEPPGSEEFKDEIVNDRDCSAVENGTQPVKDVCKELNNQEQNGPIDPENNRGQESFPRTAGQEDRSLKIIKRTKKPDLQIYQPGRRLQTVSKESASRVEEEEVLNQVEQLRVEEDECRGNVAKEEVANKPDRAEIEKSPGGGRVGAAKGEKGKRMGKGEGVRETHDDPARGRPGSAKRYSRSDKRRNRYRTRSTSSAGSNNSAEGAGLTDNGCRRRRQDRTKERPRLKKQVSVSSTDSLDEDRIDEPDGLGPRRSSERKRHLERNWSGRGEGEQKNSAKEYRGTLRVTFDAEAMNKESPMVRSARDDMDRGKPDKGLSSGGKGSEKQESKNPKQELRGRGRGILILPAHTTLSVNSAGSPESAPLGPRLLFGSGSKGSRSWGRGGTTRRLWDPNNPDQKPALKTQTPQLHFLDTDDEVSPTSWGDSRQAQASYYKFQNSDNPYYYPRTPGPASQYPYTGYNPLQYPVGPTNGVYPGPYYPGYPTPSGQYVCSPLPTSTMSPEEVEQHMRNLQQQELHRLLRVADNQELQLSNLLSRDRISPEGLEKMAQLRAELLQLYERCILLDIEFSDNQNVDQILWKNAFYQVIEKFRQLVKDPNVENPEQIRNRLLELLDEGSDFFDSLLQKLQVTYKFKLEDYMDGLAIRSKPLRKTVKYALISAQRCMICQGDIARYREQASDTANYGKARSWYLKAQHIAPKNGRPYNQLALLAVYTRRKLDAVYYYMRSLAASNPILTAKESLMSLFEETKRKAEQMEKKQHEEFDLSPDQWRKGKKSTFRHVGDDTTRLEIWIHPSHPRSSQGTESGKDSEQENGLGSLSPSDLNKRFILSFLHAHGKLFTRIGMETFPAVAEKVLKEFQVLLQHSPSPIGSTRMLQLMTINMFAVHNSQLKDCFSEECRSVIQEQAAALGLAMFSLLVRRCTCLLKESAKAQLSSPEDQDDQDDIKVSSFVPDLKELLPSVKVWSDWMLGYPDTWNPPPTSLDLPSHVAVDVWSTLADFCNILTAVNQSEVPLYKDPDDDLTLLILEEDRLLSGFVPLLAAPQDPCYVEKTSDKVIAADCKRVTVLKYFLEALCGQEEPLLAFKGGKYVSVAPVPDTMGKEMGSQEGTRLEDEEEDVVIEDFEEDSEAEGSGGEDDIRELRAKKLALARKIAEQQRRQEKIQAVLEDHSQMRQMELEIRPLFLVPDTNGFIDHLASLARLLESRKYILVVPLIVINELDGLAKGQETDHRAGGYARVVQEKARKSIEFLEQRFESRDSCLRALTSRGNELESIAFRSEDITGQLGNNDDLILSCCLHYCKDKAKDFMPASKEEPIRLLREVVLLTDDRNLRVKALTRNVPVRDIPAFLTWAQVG
inactive: ibrutinib 0.071 | [1] -0.061 | ralimetinib 0.034 | [2] -0.016 | [3] 0.012 | [4] 0.074 | [5] 0.006 | [6] 0.004 | [7] 0.047 | [8] 0.059

TARDBP (UniProt Q13148)
inactive: ibrutinib -0.161 | [1] 0.052 | ralimetinib -0.004 | [2] -0.076 | [3] 0.015 | [4] 0.019 | [5] 0.068 | [6] -0.059 | [7] 0.01 | [8] 0.019

SQLE (UniProt Q14534)
UniProt Q14534, sequence (Q14534 whole entry, looked up): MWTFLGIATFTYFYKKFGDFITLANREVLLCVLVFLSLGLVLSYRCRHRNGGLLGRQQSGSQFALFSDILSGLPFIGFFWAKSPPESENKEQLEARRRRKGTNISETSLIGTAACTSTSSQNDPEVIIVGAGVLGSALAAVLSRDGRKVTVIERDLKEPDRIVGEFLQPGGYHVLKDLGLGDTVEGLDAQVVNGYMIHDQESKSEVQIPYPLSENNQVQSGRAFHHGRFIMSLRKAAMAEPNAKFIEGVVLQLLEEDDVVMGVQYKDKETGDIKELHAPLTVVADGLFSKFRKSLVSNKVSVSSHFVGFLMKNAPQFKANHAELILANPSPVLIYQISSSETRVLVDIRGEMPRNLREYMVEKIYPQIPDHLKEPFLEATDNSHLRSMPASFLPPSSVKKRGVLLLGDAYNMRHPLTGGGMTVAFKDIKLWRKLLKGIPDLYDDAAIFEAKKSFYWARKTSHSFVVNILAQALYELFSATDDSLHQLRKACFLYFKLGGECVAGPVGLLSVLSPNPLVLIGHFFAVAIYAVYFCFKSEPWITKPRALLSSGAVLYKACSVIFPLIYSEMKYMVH
inactive: ibrutinib 0.028 | [1] 0.051 | ralimetinib 0.081 | [2] -0.047 | [3] 0 | [4] -0.02 | [5] -0.006 | [6] 0.039 | [7] -0.06 | [8] -0.027

STK11IP (UniProt Q8N1F8)
inactive: ibrutinib -0.016 | [1] -0.024 | ralimetinib 0.044 | [2] -0.055 | [3] 0 | [4] 0.046 | [5] 0.024 | [6] -0.009 | [7] 0 | [8] 0.015

SMC2 (UniProt O95347)
inactive: ibrutinib 0.014 | [1] -0.011 | ralimetinib -0.016 | [2] -0.008 | [3] 0.014 | [4] -0.012 | [5] 0 | [6] 0 | [7] 0.013 | [8] 0.001

SIX5 (UniProt Q8N196)
inactive: ibrutinib -0.021 | [1] 0.009 | ralimetinib -0.023 | [2] -0.046 | [3] -0.042 | [4] -0.061 | [5] 0.011 | [6] 0.017 | [7] 0.13 | [8] 0.021

SH3GL1 (UniProt Q99961)
inactive: ibrutinib -0.004 | [1] 0 | ralimetinib 0.031 | [2] 0.006 | [3] -0.015 | [4] -0.03 | [5] 0.017 | [6] 0.025 | [7] 0.006 | [8] -0.012

SPIRE1 (UniProt Q08AE8)
inactive: ibrutinib 0.082 | [1] -0.031 | ralimetinib -0.028 | [2] 0.011 | [3] -0.014 | [4] -0.069 | [5] 0.002 | [6] 0.014 | [7] 0.016 | [8] -0.05

SLC38A1 (UniProt Q9H2H9)
UniProt Q9H2H9, sequence (Q9H2H9 whole entry, looked up): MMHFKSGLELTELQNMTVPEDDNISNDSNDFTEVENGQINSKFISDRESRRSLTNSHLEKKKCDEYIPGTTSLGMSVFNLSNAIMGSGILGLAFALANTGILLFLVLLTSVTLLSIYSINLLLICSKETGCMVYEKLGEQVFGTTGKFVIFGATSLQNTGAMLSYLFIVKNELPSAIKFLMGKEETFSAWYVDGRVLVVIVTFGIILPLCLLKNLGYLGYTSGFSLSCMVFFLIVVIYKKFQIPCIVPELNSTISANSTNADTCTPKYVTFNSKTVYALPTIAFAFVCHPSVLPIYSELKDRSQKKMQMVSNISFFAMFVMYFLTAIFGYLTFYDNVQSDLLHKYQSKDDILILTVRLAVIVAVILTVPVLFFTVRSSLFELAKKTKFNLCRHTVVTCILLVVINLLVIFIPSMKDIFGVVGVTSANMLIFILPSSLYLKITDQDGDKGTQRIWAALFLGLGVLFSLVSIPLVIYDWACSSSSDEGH
inactive: ibrutinib 0.001 | [1] -0.053 | ralimetinib -0.021 | [2] -0.041 | [3] 0.037 | [4] -0.001 | [5] -0.039 | [6] 0.027 | [7] 0.018 | [8] -0.01

STK36 (UniProt Q9NRP7)
UniProt Q9NRP7, sequence (Q9NRP7 whole entry, looked up): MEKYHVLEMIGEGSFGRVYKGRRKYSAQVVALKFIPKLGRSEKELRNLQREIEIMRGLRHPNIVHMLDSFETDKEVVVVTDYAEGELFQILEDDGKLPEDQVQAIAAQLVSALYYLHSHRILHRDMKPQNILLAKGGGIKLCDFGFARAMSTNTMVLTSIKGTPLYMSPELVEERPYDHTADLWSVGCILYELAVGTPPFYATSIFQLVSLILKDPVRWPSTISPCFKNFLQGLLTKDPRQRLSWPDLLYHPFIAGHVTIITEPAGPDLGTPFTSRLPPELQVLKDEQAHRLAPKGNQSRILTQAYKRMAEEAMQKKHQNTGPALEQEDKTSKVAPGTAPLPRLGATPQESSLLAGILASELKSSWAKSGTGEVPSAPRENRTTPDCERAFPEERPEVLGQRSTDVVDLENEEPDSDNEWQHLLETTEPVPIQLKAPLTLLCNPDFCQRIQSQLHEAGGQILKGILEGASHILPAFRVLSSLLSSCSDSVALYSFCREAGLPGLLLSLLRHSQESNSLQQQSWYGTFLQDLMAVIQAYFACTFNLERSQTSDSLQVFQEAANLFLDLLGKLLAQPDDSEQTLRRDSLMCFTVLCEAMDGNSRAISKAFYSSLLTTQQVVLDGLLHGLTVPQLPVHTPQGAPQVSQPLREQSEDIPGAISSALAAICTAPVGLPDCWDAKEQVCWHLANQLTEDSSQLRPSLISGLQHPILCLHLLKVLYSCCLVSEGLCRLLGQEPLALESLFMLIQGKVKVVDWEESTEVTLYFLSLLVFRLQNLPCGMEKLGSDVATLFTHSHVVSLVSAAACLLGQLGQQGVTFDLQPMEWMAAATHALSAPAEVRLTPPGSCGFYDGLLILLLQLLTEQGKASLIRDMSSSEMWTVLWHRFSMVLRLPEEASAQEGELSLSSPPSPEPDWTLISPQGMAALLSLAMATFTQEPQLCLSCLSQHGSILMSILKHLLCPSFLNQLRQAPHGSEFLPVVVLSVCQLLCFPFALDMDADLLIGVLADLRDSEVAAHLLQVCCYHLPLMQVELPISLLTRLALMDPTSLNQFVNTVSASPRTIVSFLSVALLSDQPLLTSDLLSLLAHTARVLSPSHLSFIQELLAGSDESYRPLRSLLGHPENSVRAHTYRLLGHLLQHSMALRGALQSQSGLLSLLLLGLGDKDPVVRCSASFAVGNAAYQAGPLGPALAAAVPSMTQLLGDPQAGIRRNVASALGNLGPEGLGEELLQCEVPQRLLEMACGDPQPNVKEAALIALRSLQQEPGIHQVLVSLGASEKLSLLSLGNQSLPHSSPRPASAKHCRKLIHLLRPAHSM
inactive: ibrutinib 0.019 | [1] -0.182 | ralimetinib -0.087 | [2] -0.416 | [3] 0.071 | [4] -0.058 | [5] -0.176 | [6] 0.408 | [7] -0.004 | [8] -0.097

SNCA (UniProt P37840)
inactive: ibrutinib 0.102 | [1] -0.148 | ralimetinib 0.028 | [2] 0.02 | [3] 0.013 | [4] 0.036 | [5] -0.068 | [6] -0.042 | [7] -0.059 | [8] 0.028

SYPL1 (UniProt Q16563)
inactive: ibrutinib 0.015 | [1] 0.004 | ralimetinib 0.018 | [2] -0.058 | [3] 0 | [4] -0.025 | [5] -0.018 | [6] 0.007 | [7] 0.006 | [8] -0.005

SRM (UniProt P19623)
inactive: ibrutinib 0.018 | [1] 0.007 | ralimetinib 0.025 | [2] -0.047 | [3] -0.011 | [4] -0.003 | [5] -0.006 | [6] 0.003 | [7] 0 | [8] -0.011

SND1 (UniProt Q7KZF4)
inactive: ibrutinib 0.012 | [1] 0.004 | ralimetinib 0.03 | [2] 0.044 | [3] 0.027 | [4] 0.024 | [5] 0.015 | [6] 0.003 | [7] 0.038 | [8] 0.024

SHC1 isoform 6 (UniProt P29353)
inactive: ibrutinib 0.053 | [1] -0.007 | ralimetinib -0.02 | [2] -0.041 | [3] -0.007 | [4] -0.016 | [5] -0.006 | [6] -0.004 | [7] 0.002 | [8] -0.008

TAF6L (UniProt Q9Y6J9)
UniProt Q9Y6J9, sequence (Q9Y6J9 whole entry, looked up): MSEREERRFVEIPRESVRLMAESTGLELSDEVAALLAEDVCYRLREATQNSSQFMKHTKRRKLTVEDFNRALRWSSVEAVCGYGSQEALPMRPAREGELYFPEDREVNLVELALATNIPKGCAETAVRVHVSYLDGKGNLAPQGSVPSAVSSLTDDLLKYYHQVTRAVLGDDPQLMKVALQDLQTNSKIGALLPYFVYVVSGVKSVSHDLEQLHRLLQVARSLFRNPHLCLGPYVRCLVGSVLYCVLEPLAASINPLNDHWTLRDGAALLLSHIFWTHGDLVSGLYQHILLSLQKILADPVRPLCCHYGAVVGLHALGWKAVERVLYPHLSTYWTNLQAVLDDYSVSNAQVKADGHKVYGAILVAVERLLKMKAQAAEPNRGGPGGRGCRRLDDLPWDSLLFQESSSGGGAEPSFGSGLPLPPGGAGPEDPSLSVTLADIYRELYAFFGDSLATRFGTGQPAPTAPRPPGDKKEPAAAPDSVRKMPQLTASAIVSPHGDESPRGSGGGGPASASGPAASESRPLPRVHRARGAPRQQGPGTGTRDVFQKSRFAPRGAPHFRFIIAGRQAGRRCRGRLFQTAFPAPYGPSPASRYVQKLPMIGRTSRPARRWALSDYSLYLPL
inactive: ibrutinib 0.072 | [1] 0.046 | ralimetinib 0.042 | [2] -0.078 | [3] 0.01 | [4] -0.041 | [5] -0.006 | [6] -0.027 | [7] 0.027 | [8] -0.009

SMIM8 (UniProt Q96KF7)
UniProt Q96KF7, sequence (Q96KF7 whole entry, looked up): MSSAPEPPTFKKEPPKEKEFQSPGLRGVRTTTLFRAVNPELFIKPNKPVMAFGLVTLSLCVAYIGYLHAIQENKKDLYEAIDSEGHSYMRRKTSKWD
inactive: ibrutinib 0.073 | [1] -0.02 | ralimetinib 0.059 | [2] -0.136 | [3] -0.095 | [4] -0.025 | [5] -0.128 | [6] 0.038 | [7] 0.053 | [8] -0.006

SMARCAD1 isoform 2 (UniProt Q9H4L7)
inactive: ibrutinib 0.006 | [1] -0.021 | ralimetinib 0.022 | [2] -0.016 | [3] 0.007 | [4] 0.008 | [5] 0.012 | [6] 0.021 | [7] 0.014 | [8] -0.022

SNRPD2 (UniProt P62316)
inactive: ibrutinib -0.028 | [1] -0.033 | ralimetinib -0.018 | [2] -0.041 | [3] 0.007 | [4] -0.011 | [5] 0.016 | [6] 0.01 | [7] 0.015 | [8] -0.005

STK39 (UniProt Q9UEW8)
inactive: ibrutinib -0.114 | [1] 0.011 | ralimetinib 0.012 | [2] -0.041 | [3] -0.015 | [4] 0.007 | [5] -0.045 | [6] -0.02 | [7] 0.037 | [8] -0.019

SLC39A11 (UniProt Q8N1S5)
inactive: ibrutinib -0.065 | [1] -0.008 | ralimetinib -0.136 | [2] -0.042 | [3] -0.023 | [4] 0.051 | [5] 0.16 | [6] -0.074 | [7] -0.089 | [8] 0.001

SMG5 (UniProt Q9UPR3)
inactive: ibrutinib -0.041 | [1] 0.048 | ralimetinib 0.021 | [2] -0.032 | [3] -0.037 | [4] 0.071 | [5] 0.015 | [6] -0.117 | [7] 0.057 | [8] 0.024

STAT2 (UniProt P52630)
inactive: ibrutinib 0.007 | [1] 0.007 | ralimetinib 0.04 | [2] -0.026 | [3] -0.003 | [4] 0.009 | [5] -0.002 | [6] -0.059 | [7] 0.003 | [8] 0.004

STAU1 (UniProt O95793)
inactive: ibrutinib 0.043 | [1] -0.021 | ralimetinib 0.03 | [2] -0.011 | [3] 0 | [4] 0.017 | [5] -0.022 | [6] -0.037 | [7] 0.018 | [8] 0.022

SMAD2 (UniProt Q15796)
UniProt Q15796, sequence (Q15796 whole entry, looked up): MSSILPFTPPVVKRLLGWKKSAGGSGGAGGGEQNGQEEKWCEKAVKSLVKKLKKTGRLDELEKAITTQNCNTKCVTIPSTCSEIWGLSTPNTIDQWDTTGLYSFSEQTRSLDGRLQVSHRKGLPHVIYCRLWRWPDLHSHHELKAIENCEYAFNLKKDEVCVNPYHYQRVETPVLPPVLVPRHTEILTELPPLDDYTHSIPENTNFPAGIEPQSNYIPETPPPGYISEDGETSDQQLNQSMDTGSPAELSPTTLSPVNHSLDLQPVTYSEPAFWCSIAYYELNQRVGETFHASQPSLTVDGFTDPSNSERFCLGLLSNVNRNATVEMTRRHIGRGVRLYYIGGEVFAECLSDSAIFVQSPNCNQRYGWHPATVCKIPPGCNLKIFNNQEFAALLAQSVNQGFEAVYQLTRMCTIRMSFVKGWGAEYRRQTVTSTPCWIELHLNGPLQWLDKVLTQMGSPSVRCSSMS
inactive: ibrutinib 0.041 | [1] -0.014 | ralimetinib 0.025 | [2] 0.012 | [3] 0.005 | [4] -0.061 | [5] -0.014 | [6] 0.054 | [7] 0.029 | [8] 0.017

SLC25A32 (UniProt Q9H2D1)
inactive: ibrutinib 0.029 | [1] 0.005 | ralimetinib 0.006 | [2] -0.017 | [3] -0.017 | [4] -0.03 | [5] -0.031 | [6] 0.048 | [7] -0.021 | [8] -0.007

TARBP1 (UniProt Q13395)
inactive: ibrutinib -0.021 | [1] 0.036 | ralimetinib 0.162 | [2] 0.03 | [3] -0.051 | [4] -0.027 | [5] -0.077 | [6] 0.002 | [7] 0.035 | [8] -0.036
